FUS yeast rescue = FUS proteinopathy suppression in yeast; S. cerevisiae FUS-expressing, growth rescue, OD600, 24 h; Potency, µM (top dose mostly 76.6 µM), hits mostly activators; hit rate 0.24% among 390,000;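 also: plate controls were DMSO vehicle for no effect and reference control for full effect; nearly all actives have a fitted effect of over 55% in size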
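S. cerevisiae expressing FUS from galactose induction served as the toxicity model. Growth after 24hr at 30C, read as absorbance at 600 nm, indicates suppression of toxicity; compounds dosed at several concentrations.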
Abeta yeast res = compounds reversing amyloid beta toxicity in yeast | hit rate 0.063% among 410,000 | Potency, µM (highest dose often 46.1 µM), usual class: activators | yeast expressing A-beta42, growth rescue, OD600, 48 h; response scale: 0% DMSO, 100% iron-clioquinol control | AID 1347071; also: nearly all actives have a fitted effect of over 55% in size
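Yeast A-beta toxicity model in growth medium with pinned compounds, 48 h at 30 C; growth read as absorbance at 600 nm. Normalized to FeCl3/clioquinol equimolar mix (positive) and DMSO (negative).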
Mito fusion yeast = inhibitors of mitochondrial division or activators of mitochondrial fusion; hit rate 0.23% among 320,000; S. cerevisiae fusion-defective mutant growth rescue, CellTiterGlo 48 h; Potency, µM (highest dose often 46.1 µM), inactives show at the top dose growth rescue (activation), hits mostly activators; also: % of control where 0% means no effect; nearly all actives have a fitted effect of over 45% in size
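Yeast fusion mutant, YPEG (non-fermentable carbon), compound, 48 h at 37C non-permissive; CellTiterGlo added, 10 min RT, luminescence read. Rescued growth = division inhibition.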
aSyn yeast inh = rescues yeast growth from alpha-synuclein toxicity. Yeast expressing alpha-synuclein, growth rescue, BacTiter-Glo, 24 h. Potency, µM (doses to about 46.1 µM), inactives show at the highest dose growth rescue (activation), most hits filed as activators. hit rate 0.14% among 370,000. AID 652106; also: % of control where 0% means no effect; nearly all actives have a fitted effect of over 65% in size
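Readout is rescue of growth in alpha-synuclein-expressing yeast, so inhibitors of toxicity appear as activators. Growth after 24 hr at 30 deg C in galactose medium is quantified by luminescence.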
TDP-43 yeast inh = TDP-43 toxicity inhibition in yeast; Potency, µM (series often up to 46.1 µM), for the others: at the top dose growth rescue (activation), actives largely listed as activators; hit rate 1.8% among 410,000; AID 652104; TDP-43 expressing yeast growth rescue, BacTiter-Glo, 24 h; also: % of control where 0% means no effect; nearly all actives have a fitted effect of over 50% in size
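Readout is BacTiter-Glo luminescence of cell growth, so inhibitors register as activators. TDP-43-expressing yeast at OD600=0.02 in galactose medium, after raffinose pregrowth to mid-log, were incubated with compound for 24 hr at 30 deg C.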
* marks the source's active call; other numbers are inactive results; ! = a repeat was not active; [ ] = remark or other dose. A selection: hits, their analogues and other compounds. The true share with any hit is near 2.2%. Calls follow the shape of the dose curve; as a rule, active = well fitted curve in the direction sought with a large enough effect; inconclusive = small, poorly fitted or top-dose-only effect, or another doubt; inactive = no such curve, though single readings can be large; an effect the other way counts as inactive or inconclusive. Potency is read from the fitted curve at half-maximal effect.

How did CC1(NC(=O)c2ccc(C#Cc3cccc(F)c3)cn2)COC1 do in these assays?
FUS yeast rescue: inactive

How did Cc1ccc(Nc2nc(COC(=O)C3CC3)cs2)cc1 do in these assays?
FUS yeast rescue: inactive; Abeta yeast res: inactive; Mito fusion yeast: 4%; aSyn yeast inh: -24%; TDP-43 yeast inh: 13µM*

What do the screens show for `Cc1ccc(C)c(NC(=O)CN2C(=O)CCc3ccccc32)c1`?
FUS yeast rescue: inactive; Abeta yeast res: inactive; TDP-43 yeast inh: inconclusive

How did N/C(=N\OC(=O)Cc1ccc(-c2ccccc2)cc1)c1ccccn1 do in these assays?
FUS yeast rescue: inactive; Abeta yeast res: inactive; Mito fusion yeast: 18%; aSyn yeast inh: -1%; TDP-43 yeast inh: 13µM*

Results for O=c1cc2c(nn1Cc1ccccc1Cl)-c1ccccc1CC2 ?
FUS yeast rescue: inactive; Abeta yeast res: inactive; Mito fusion yeast: 20µM*; aSyn yeast inh: 9%; TDP-43 yeast inh: 24%

Results for COC(=O)c1ccc2c(c1O)C(=O)c1ccccc1C2=O ?
FUS yeast rescue: inactive; Abeta yeast res: inactive; Mito fusion yeast: -10%; aSyn yeast inh: 2%; TDP-43 yeast inh: 7.9µM*

What do the screens show for `CCN(CC(=O)Nc1ccc(NC(C)=O)cc1)C(=O)c1ccc(COc2ccc(C(C)(C)C)cc2)cc1`?
FUS yeast rescue: inactive; Abeta yeast res: inactive; aSyn yeast inh: 4%; TDP-43 yeast inh: 14%

What do the screens show for `Cc1ccc(C)c(OCc2nc3ccccc3n2C)c1`?
FUS yeast rescue: inactive; Abeta yeast res: inconclusive; TDP-43 yeast inh: 22%

How did O=C(CC(=O)c1ccccn1)c1ccccc1 do in these assays?
Abeta yeast res: inconclusive; aSyn yeast inh: 13µM*; TDP-43 yeast inh: inconclusive

Results for Nc1[nH]ncc1N=Nc1ccc(Cl)cc1 ?
FUS yeast rescue: inactive; Abeta yeast res: inactive; Mito fusion yeast: -1%; aSyn yeast inh: 15%; TDP-43 yeast inh: 18µM*

Results for COc1ccccc1Cc1c(-c2ccc(Cl)cc2)nc2c(C)cc(Br)cn12 ?
FUS yeast rescue: inconclusive; Abeta yeast res: inactive; aSyn yeast inh: -10%; TDP-43 yeast inh: 25µM*

Results for Cc1onc(-c2ccccc2Cl)c1C(=O)NCC1CCCO1 (stereo not given) ?
FUS yeast rescue: inactive; Abeta yeast res: inactive; Mito fusion yeast: 5%; aSyn yeast inh: -5%; TDP-43 yeast inh: -13%

How did CC(C)c1nnc(NC(=O)c2nc(S(=O)(=O)Cc3ccccc3)ncc2Cl)s1 do in these assays?
FUS yeast rescue: inactive; Abeta yeast res: inactive; Mito fusion yeast: -38%; aSyn yeast inh: 13%; TDP-43 yeast inh: 8.9µM*

What do the screens show for `CC(C)Cc1ccc(C(C)C(=O)Nc2cccnc2)cc1` (stereo not given)?
FUS yeast rescue: inactive; Abeta yeast res: inactive; Mito fusion yeast: 8%; aSyn yeast inh: inconclusive; TDP-43 yeast inh: -13%

What do the screens show for `CCCN1CNc2c(c(=O)[nH]c(=S)n2CCc2ccc(OC)cc2)C1`?
aSyn yeast inh: 3%

How did O=C(O)CCc1nc(-c2ccccc2)c(-c2ccccc2)o1 do in these assays?
Mito fusion yeast: 16µM*!; aSyn yeast inh: -56%

How did CCOc1ccccc1N=C1SCC(C)N1C(=O)C1CCN(c2ncnc3sc(C)c(C)c23)CC1 (stereo not given) do in these assays?
FUS yeast rescue: inactive; Abeta yeast res: inactive; aSyn yeast inh: 6%; TDP-43 yeast inh: 20µM*

What do the screens show for `COC(=O)C1CN(Cc2cn(Cc3ccccc3)nn2)CCS(=O)(=O)N1Cc1ccc(F)cc1` (stereo not given)?
FUS yeast rescue: inactive

What do the screens show for `COc1ccc(-c2noc(CNC(=O)c3ccccc3Br)n2)cc1`?
FUS yeast rescue: inactive; Abeta yeast res: inactive; TDP-43 yeast inh: 21%

How did COc1ccc(-c2nc3ccc(Br)cn3c2Cc2cccc(F)c2)cc1OC do in these assays?
FUS yeast rescue: inactive; Abeta yeast res: inactive; aSyn yeast inh: 26%; TDP-43 yeast inh: 14µM*

Results for COc1ccc(C(=O)c2ccc([N+](=O)[O-])cc2Cl)cc1 ?
FUS yeast rescue: inactive; Abeta yeast res: inactive; Mito fusion yeast: 21%; aSyn yeast inh: 5%; TDP-43 yeast inh: 11µM*

Results for COc1cc(/C=C/C(=O)OCC(=O)NCCC2=CCCCC2)ccc1O ?
FUS yeast rescue: inactive; Abeta yeast res: inactive; Mito fusion yeast: inconclusive; aSyn yeast inh: -3%; TDP-43 yeast inh: 0%

Screening data (PubChem BioAssay)
